About 2,000 (36%) of roughly 5,500 compounds were called active. Roughly 18% stayed inconclusive and do not appear here. Cut-off read from the data, not from the text of the source: active = normalized growth mostly below about 0.91 (no sharp cut-off); inconclusive = no clear call, values can overlap the other calls; inactive = mostly above about 0.92. Some of the results follow.
Assay: chemical genetic growth profiling, strain panel (AID 1159580);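 note: tested at 20 µM; growth read once vehicle control cultures reached saturation at 30 °C; 1 = growth at the plate median or of vehicle wells; lower values mean less growth of the strain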
Settings: growth OD

Measured: normalized growth

COc1cc(C(=O)N2CCOCC2)cc(OC)c1OC
active: S. cerevisiae deletion strains, locus YKL085W, strain MDH1 (second series), stronger effect = lower value 0.353 | S. cerevisiae deletion strains, locus YKL085W, strain MDH1, stronger effect = lower value 0.353 | S. cerevisiae deletion strains, locus YKR001C, strain vps1, stronger effect = lower value 0.127 | S. cerevisiae deletion strains, locus YLR102C, strain apc9, stronger effect = lower value 0.102 | S. cerevisiae deletion strains, locus YLR268W, strain sec22, stronger effect = lower value 0.0891 | S. cerevisiae deletion strains, locus YLR371W, strain rom2, stronger effect = lower value 0.0857 | S. cerevisiae deletion strains, locus YLR418C, strain cdc73, stronger effect = lower value 0.102 | S. cerevisiae deletion strains, locus YML032C, strain rad52, stronger effect = lower value 0.845 | S. cerevisiae deletion strains, locus YML124C, strain tub3, stronger effect = lower value 0.158 | S. cerevisiae deletion strains, locus YMR078C, strain ctf18, stronger effect = lower value 0.205 | S. cerevisiae deletion strains, locus YMR223W, strain ubp8, stronger effect = lower value 0.0851 | S. cerevisiae deletion strains, locus YNL250W, strain rad50, stronger effect = lower value 0.531 | S. cerevisiae deletion strains, locus YNL271C, strain bni1, stronger effect = lower value 0.214 | S. cerevisiae deletion strains, locus YNL298W, strain CLA4, stronger effect = lower value 0.456 | S. cerevisiae deletion strains, locus YNL307C, strain MCK1, stronger effect = lower value 0.0679 | S. cerevisiae deletion strains, locus YOL147C, strain pex11, stronger effect = lower value 0.829 | S. cerevisiae deletion strains, locus YOR136W, strain idh2, stronger effect = lower value 0.0963 | S. cerevisiae deletion strains, locus YOR184W, strain ser1, stronger effect = lower value 0.0727 | S. cerevisiae deletion strains, locus YOR316C, strain cot1, stronger effect = lower value 0.0956 | S. cerevisiae deletion strains, locus YPR119W, strain clb2, stronger effect = lower value 0.143 | S. cerevisiae deletion strains, locus YPR163C, strain tif3, stronger effect = lower value 0.0748 | S. cerevisiae deletion strains, locus YPR167C, strain met16, stronger effect = lower value 0.0923 | S. cerevisiae deletion strains, strain wtn01, stronger effect = lower value 0.0623
inactive: S. cerevisiae deletion strains, locus YJR075W, strain HOC1, stronger effect = lower value 1 | S. cerevisiae deletion strains, locus YKL009W, strain mrt4, stronger effect = lower value 0.926 | S. cerevisiae deletion strains, locus YKL068W, stronger effect = lower value 0.988 | S. cerevisiae deletion strains, locus YKL160W, strain elf1, stronger effect = lower value 1 | S. cerevisiae deletion strains, locus YKL190W, strain CNB1, stronger effect = lower value 1.01 | S. cerevisiae deletion strains, locus YKR026C, strain gcn3, stronger effect = lower value 0.975 | S. cerevisiae deletion strains, locus YKR091W, strain srl3, stronger effect = lower value 0.977 | S. cerevisiae deletion strains, locus YLL001W, strain dnm1, stronger effect = lower value 0.987 | S. cerevisiae deletion strains, locus YLL026W, stronger effect = lower value 0.984 | S. cerevisiae deletion strains, locus YLL041C, strain sdh2, stronger effect = lower value 0.981 | S. cerevisiae deletion strains, locus YLR027C, strain aat2, stronger effect = lower value 1.01 | S. cerevisiae deletion strains, locus YLR039C, strain RIC1, stronger effect = lower value 1.04 | S. cerevisiae deletion strains, locus YLR058C, strain SHM2, stronger effect = lower value 1.01 | S. cerevisiae deletion strains, locus YLR113W, strain HOG1, stronger effect = lower value 0.999 | S. cerevisiae deletion strains, locus YLR221C, strain rsa3, stronger effect = lower value 0.968 | S. cerevisiae deletion strains, locus YLR258W, strain gsy2, stronger effect = lower value 1.01 | S. cerevisiae deletion strains, locus YLR262C, strain YPT6 (second series), stronger effect = lower value 1.02 | S. cerevisiae deletion strains, locus YLR262C, strain YPT6, stronger effect = lower value 1.06 | S. cerevisiae deletion strains, locus YLR320W, strain mms22, stronger effect = lower value 0.982 | S. cerevisiae deletion strains, locus YLR330W, strain CHS5, stronger effect = lower value 1 | S. cerevisiae deletion strains, locus YLR342W, strain FKS1 (second series), stronger effect = lower value 1.06 | S. cerevisiae deletion strains, locus YLR342W, strain FKS1, stronger effect = lower value 0.967 | S. cerevisiae deletion strains, locus YLR357W, strain rsc2, stronger effect = lower value 0.998 | S. cerevisiae deletion strains, locus YLR370C, strain arc18, stronger effect = lower value 1 | S. cerevisiae deletion strains, locus YLR384C, strain iki3, stronger effect = lower value 0.984 | S. cerevisiae deletion strains, locus YML016C, strain PPZ1, stronger effect = lower value 1.01 | S. cerevisiae deletion strains, locus YML120C, strain ndi1, stronger effect = lower value 0.985 | S. cerevisiae deletion strains, locus YMR058W, strain fet3, stronger effect = lower value 0.987 | S. cerevisiae deletion strains, locus YMR125W, strain sto1, stronger effect = lower value 0.993 | S. cerevisiae deletion strains, locus YMR129W, stronger effect = lower value 0.982 | S. cerevisiae deletion strains, locus YMR205C, strain PFK2, stronger effect = lower value 0.982 | S. cerevisiae deletion strains, locus YMR231W, strain pep5, stronger effect = lower value 0.975 | S. cerevisiae deletion strains, locus YMR263W, strain SAP30, stronger effect = lower value 1 | S. cerevisiae deletion strains, locus YMR307W, strain GAS1, stronger effect = lower value 1.06 | S. cerevisiae deletion strains, locus YNL067W, strain RPL9B, stronger effect = lower value 1 | S. cerevisiae deletion strains, locus YNL071W, strain lat1, stronger effect = lower value 0.987 | S. cerevisiae deletion strains, locus YNL128W, strain TEP1, stronger effect = lower value 1 | S. cerevisiae deletion strains, locus YNL153C, strain GIM3, stronger effect = lower value 0.997 | S. cerevisiae deletion strains, locus YNL183C, strain NPR1, stronger effect = lower value 0.967 | S. cerevisiae deletion strains, locus YNL209W, strain ssb2, stronger effect = lower value 0.981 | S. cerevisiae deletion strains, locus YNL233W, strain BNI4, stronger effect = lower value 0.992 | S. cerevisiae deletion strains, locus YNL248C, strain rpa49, stronger effect = lower value 0.991 | S. cerevisiae deletion strains, locus YNL322C, strain KRE1 (second series), stronger effect = lower value 0.975 | S. cerevisiae deletion strains, locus YNL322C, strain KRE1, stronger effect = lower value 1.01 | S. cerevisiae deletion strains, locus YNR049C, strain mso1, stronger effect = lower value 0.971 | S. cerevisiae deletion strains, locus YNR052C, strain pop2, stronger effect = lower value 1.04 | S. cerevisiae deletion strains, locus YOL006C, strain TOP1, stronger effect = lower value 1.05 | S. cerevisiae deletion strains, locus YOR001W, strain rrp6, stronger effect = lower value 0.967 | S. cerevisiae deletion strains, locus YOR061W, strain CKA2, stronger effect = lower value 1.01 | S. cerevisiae deletion strains, locus YOR069W, strain VPS5, stronger effect = lower value 1.01 | S. cerevisiae deletion strains, locus YOR070C, strain gyp1, stronger effect = lower value 0.982 | S. cerevisiae deletion strains, locus YOR080W, strain dia2, stronger effect = lower value 0.979 | S. cerevisiae deletion strains, locus YOR083W, strain WHI5, stronger effect = lower value 1.01 | S. cerevisiae deletion strains, locus YOR106W, strain vam3, stronger effect = lower value 1.01 | S. cerevisiae deletion strains, locus YOR144C, strain elg1, stronger effect = lower value 1.01 | S. cerevisiae deletion strains, locus YOR231W, strain MKK1, stronger effect = lower value 1.01 | S. cerevisiae deletion strains, locus YOR265W, strain rbl2, stronger effect = lower value 1 | S. cerevisiae deletion strains, locus YOR270C, strain vph1, stronger effect = lower value 0.978 | S. cerevisiae deletion strains, locus YOR290C, strain snf2, stronger effect = lower value 1.01 | S. cerevisiae deletion strains, locus YPL051W, strain arl3, stronger effect = lower value 0.993 | S. cerevisiae deletion strains, locus YPL055C, strain LGE1, stronger effect = lower value 1 | S. cerevisiae deletion strains, locus YPL078C, strain atp4, stronger effect = lower value 0.982 | S. cerevisiae deletion strains, locus YPL106C, strain sse1, stronger effect = lower value 0.998 | S. cerevisiae deletion strains, locus YPL240C, strain hsp82, stronger effect = lower value 1 | S. cerevisiae deletion strains, locus YPL241C, strain CIN2, stronger effect = lower value 1.01 | S. cerevisiae deletion strains, locus YPL256C, strain CLN2, stronger effect = lower value 1.07 | S. cerevisiae deletion strains, locus YPR141C, strain kar3, stronger effect = lower value 1.03 | S. cerevisiae strains, strain wild type, stronger effect = lower value 1.01

Source: PubChem BioAssay AID1159580 (chemical genetic matrix, 2015)
